Bioassay records: PubChem BioAssay, National Center for Advancing Translational Sciences (NCATS)
Compounds with a hit are over-represented: about 4.7% of the library has one in this group of screens.
TRHR PAM = qHTS for Small Molecule Agonists and Allosteric Enhancers of Human TRH Receptor: Primary Screen for Enhancers | TRHR cells, fluo-8 calcium fluorescence, EC20 TRH enhancement | enhancement, % at 2 µM | 360,000 compounds, 0.66% hits; in the data active = enhancement above about 30%
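TRHR-expressing cells loaded with fluo-8 calcium dye were read kinetically (ex 480/em 530) during compound addition, then stimulated with an EC20 of TRH (10 nM final). Enhancement of the Gq-mediated intracellular calcium response was scored.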
D1 potentiator = Potentiators of Human D1 Dopamine Receptor: qHTS. AID 504651, 2011. D(1A) dopamine receptor (Homo sapiens), P21728. potentiation, % at 10 µM. HEK293 TREx D1 cells, calcium flux, dopamine EC20 potentiation. 360,000 compounds, 0.036% hits; in the data active = potentiation above about 30%
Target sequence (P21728 whole entry, looked up): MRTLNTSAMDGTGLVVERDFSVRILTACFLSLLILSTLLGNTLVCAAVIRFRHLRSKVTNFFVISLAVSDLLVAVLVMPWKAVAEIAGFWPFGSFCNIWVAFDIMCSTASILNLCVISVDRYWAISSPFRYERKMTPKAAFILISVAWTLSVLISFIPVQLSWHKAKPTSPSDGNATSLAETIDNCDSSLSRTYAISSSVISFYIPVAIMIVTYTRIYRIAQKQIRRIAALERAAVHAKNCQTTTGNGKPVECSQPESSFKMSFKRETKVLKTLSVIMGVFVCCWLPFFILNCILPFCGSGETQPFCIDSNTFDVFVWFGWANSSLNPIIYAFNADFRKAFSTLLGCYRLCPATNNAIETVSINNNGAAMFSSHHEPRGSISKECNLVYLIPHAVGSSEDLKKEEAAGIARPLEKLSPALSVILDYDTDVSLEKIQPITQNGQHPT
D1 antag = Antagonist of Human D 1 Dopamine Receptor: qHTS. D(1A) dopamine receptor (Homo sapiens), P21728. 360,000 compounds, 3.2% hits. HEK293 TREx D1 cells, calcium flux, dopamine EC80; active compounds read low. AID 504652, 2011. activity change, negative = inhibition, % at 10 µM; in the data active = activity change below about -30%
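Compound effects on dopamine-evoked calcium signalling were measured in tetracycline-induced HEK293 Trex D1 cells. Dopamine at EC80 followed a 180 s compound pre-read, and fluorescence was tracked kinetically for 180 s more.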
TRHR ag = qHTS for Small Molecule Agonists and Allosteric Enhancers of Human TRH Receptor: Primary Screen for Agonists. TRHR cells, calcium flux fluo-8, FDSS agonist mode. activation, % at 2 µM. 360,000 compounds, 0.18% hits
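Agonist-mode FDSS calcium read (Ex 480/Em 530, 1 s cycles) in 1536-well TRHR cells with fluo-8 dye, after 10-cycle baseline and 23 nL compound addition; TRH at EC20 (10 nM final) added afterwards for the enhancer phase.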
D1 ag = Allosteric Agonists of the Human D1 Dopamine Receptor: qHTS; HEK293 T-REx D1 cells, calcium flux, agonist mode; 360,000 compounds, 1% hits; activation, % at 2 µM
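Tetracycline-induced HEK293 TREx D1 cells, force-coupled to calcium signalling, were dye-loaded with a no-wash calcium kit. Compound was pin-added after a 10 s baseline. Fluorescence was read kinetically at 1 cycle/s for 180 s, with calcium rises flagged as agonism.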
Large screens that a line does not name were inactive. Rule as the data show it, unless noted: active = activation above about 30%; inactive = the rest.

CC(C)(C)NC(=O)CN(C(=O)C1CSC(=O)C1)c1ccc2c(c1)OCCO2 (stereo not given)	D1 antag -36
CCCOc1ccc2ccccc2c1/C=N/n1cnnc1	none
CC1(C)OC2CC3C4CC(F)C5=CC(=O)C=CC5(C)C4(F)C(O)CC3(C)C2(C(=O)CO)O1 (stereo not given)	none
O=C(c1cccc(S(=O)(=O)N2CCc3ccccc32)c1)N1CCc2ccccc2C1	D1 antag -82 (no result: D1 potentiator)
CC(C)[C@H](Nc1ccc(S(=O)(=O)N2CCOCC2)cc1[N+](=O)[O-])C(=O)OCC(N)=O	D1 antag -74
CCCCCC(=O)NNC(=O)c1c(O)c2ccccc2n(CC)c1=O	none
COc1ccc(/C=C/C(=O)OCC(=O)Nc2ccc3[nH]c(=O)[nH]c3c2)cc1OC	D1 antag -32.0
O=S(=O)(c1ccc2c(c1)OCCO2)N1CCN(S(=O)(=O)c2ccccc2Cl)CC1	none
C=CCc1cc(Cl)ccc1OC(=O)Nc1cccc(Cl)c1	D1 antag -55
Cc1ccc(NC(=O)Cn2cc3c(n2)CCC(C)C3)cc1C (stereo not given)	none
Cc1ccc(S(=O)(=O)NNC(=O)c2ccccc2-n2cccc2)cc1	none
O=C(COC(=O)c1nn(-c2ccccc2C(F)(F)F)cc1O)c1ccc(OC(F)F)cc1	none
CNc1oc(-c2ccccc2F)nc1S(=O)(=O)c1ccc(C)cc1	none
CCCCN(CC)CCCNC(=O)c1sc2nc(C)cc(C)c2c1-n1cccc1	none
COc1ccccc1/C=C/CN1CCC(Oc2cc(C(=O)NC3CC3)ccc2OC)CC1	D1 antag -73
COc1ccc(NC(=O)c2ccc(NC(=O)CSc3nc(N)cc(=O)[nH]3)cc2)cc1	D1 antag -45
CCc1cc(C(=O)N/N=C/c2ccc(O)cc2O)c2ccccc2n1	none
O=C1CCCc2ccccc2N1Cc1ccc(Cl)cc1Cl	D1 ag 34
Cc1ccc(NC(=O)C(C)OC(=O)Cc2c[nH]c3ccccc23)cc1 (stereo not given)	D1 antag -56
CCOc1ccccc1CN1CCN(Cc2c[nH]c3ccccc23)CC1CCO (stereo not given)	none
CC1(C)C(=O)N(CCN2CCC(C(=O)c3ccc(F)cc3)CC2)c2ccccc21	D1 antag -62
O=C(COc1ccc(Cl)cc1)Nc1ccc(N2CCN(C(=O)c3ccco3)CC2)cc1	D1 antag -31
O=C(Nc1cc(S(=O)(=O)N2CCOCC2)ccc1N1CCOCC1)c1cccs1	none
CCOC(=O)Cc1csc(NC(=O)NC2(C(F)(F)F)Oc3ccc(Cl)cc3O2)n1 (stereo not given)	none
O=C(CN1C(=O)C2(SCC(=O)N2c2ccc(Cl)cc2)c2ccccc21)NCCc1ccccc1 (stereo not given)	none
CC(=O)Nc1ccc(NC(=O)CCCn2nc(C)c3sc4ccccc4c3c2=O)cc1	none
COc1ccc(NCc2nnc(SCC(=O)c3ccc(OC)cc3)n2C)cc1	D1 antag -33
Cc1cc(NC(=O)CSCC(=O)N(C)Cc2ccc(Cl)cc2Cl)no1	none
CC(=O)N/N=C(\C)C1COc2ccccc2O1 (stereo not given)	none
COc1cccc(NC(=O)CSc2nc(C)c(Cc3ccccc3)c(=O)[nH]2)c1	D1 antag -73
O=C(CSc1nc2c(c(=O)n1-c1ccc(Cl)cc1)SCC2)NCC1CCCO1 (stereo not given)	D1 antag -32
COc1ccc(C(=O)NC2CC2)cc1OC1CCN(Cc2ccccc2)CC1	none
COCCC(=O)N1CCC(Oc2ccc(C(=O)N3CCCC(OC)C3)cc2)CC1 (stereo not given)	D1 antag -35
COC(=O)c1ccc(COc2ccc(C(C)(C)C)cc2)o1	none
O=C(c1ccc(-c2ccccc2)cc1)N1CCN(C(=O)c2ccco2)CC1	D1 antag -37
CNC(=S)Nc1ccc(Cc2ccncc2)cc1	none
CCNC(C(=O)c1c[nH]c2c(CC)cccc12)c1ccccc1 (stereo not given)	D1 ag 63
Cc1csc(=N)n1CC(=O)N1CCc2ccccc21	D1 antag -32
COc1ccc(-n2c(SCC(=O)NCC3CCCO3)nc3c([nH]c4ccccc43)c2=O)cc1 (stereo not given)	D1 antag -31
CCn1c2ccccc2c2cc(NC(=O)c3coc(=O)c(Br)c3)ccc21	D1 antag -32
CCCCn1nc(C(=O)N(CC(C)C)c2c(N)n(CCCC)c(=O)[nH]c2=O)c2ccccc2c1=O	none
O=C(COC(=O)C1CCC(N2C(=O)C3C4CCC(C4)C3C2=O)CC1)c1ccc(F)cc1 (stereo not given)	D1 antag -34.6
